Data taken from PubChem BioAssay AID1159580 (chemical genetic matrix, 2015).
About 2,000 (36%) of roughly 5,500 compounds were called active. Another 18% or so got no clear call; they are omitted. No stated cut-off is given here; in the data, active means normalized growth mostly below about 0.91 (no sharp cut-off); inconclusive means no clear call, values can overlap the other calls; inactive means mostly above about 0.92. The list shows a part of the results.

Assay: chemical genetic growth profiling, strain panel (AID 1159580);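 further: tested at 20 µM; growth read once vehicle control cultures reached saturation at 30 °C; 1 = growth at the plate median or of vehicle wells; lower values mean less growth of the strain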
Details: growth OD

Measured: normalized growth

COc1ccc2c(c1)O[C@H]1c3ccc(OC)cc3OC[C@@H]21
active: S. cerevisiae deletion strains, locus YKL009W, strain mrt4, active compounds read low 0.837 | S. cerevisiae deletion strains, locus YLR418C, strain cdc73, active compounds read low 0.691 | S. cerevisiae deletion strains, locus YML032C, strain rad52, active compounds read low 0.873 | S. cerevisiae deletion strains, locus YNL298W, strain CLA4, active compounds read low 0.908 | S. cerevisiae deletion strains, locus YNL307C, strain MCK1, active compounds read low 0.475 | S. cerevisiae deletion strains, locus YOL147C, strain pex11, active compounds read low 0.886 | S. cerevisiae deletion strains, locus YOR184W, strain ser1, active compounds read low 0.685 | S. cerevisiae deletion strains, locus YPR163C, strain tif3, active compounds read low 0.677 | S. cerevisiae deletion strains, locus YPR167C, strain met16, active compounds read low 0.907 | S. cerevisiae deletion strains, strain wtn01, active compounds read low 0.886
inactive: S. cerevisiae deletion strains, locus YJR075W, strain HOC1, active compounds read low 0.969 | S. cerevisiae deletion strains, locus YKL068W, active compounds read low 0.99 | S. cerevisiae deletion strains, locus YKL085W, strain MDH1 (second series), active compounds read low 0.98 | S. cerevisiae deletion strains, locus YKL085W, strain MDH1, active compounds read low 0.98 | S. cerevisiae deletion strains, locus YKL160W, strain elf1, active compounds read low 1.03 | S. cerevisiae deletion strains, locus YKL190W, strain CNB1, active compounds read low 1.01 | S. cerevisiae deletion strains, locus YKR001C, strain vps1, active compounds read low 0.936 | S. cerevisiae deletion strains, locus YKR026C, strain gcn3, active compounds read low 1.02 | S. cerevisiae deletion strains, locus YKR091W, strain srl3, active compounds read low 1.03 | S. cerevisiae deletion strains, locus YLL001W, strain dnm1, active compounds read low 1.02 | S. cerevisiae deletion strains, locus YLL026W, active compounds read low 1.03 | S. cerevisiae deletion strains, locus YLL041C, strain sdh2, active compounds read low 1.03 | S. cerevisiae deletion strains, locus YLR027C, strain aat2, active compounds read low 1.01 | S. cerevisiae deletion strains, locus YLR039C, strain RIC1, active compounds read low 0.767 | S. cerevisiae deletion strains, locus YLR058C, strain SHM2, active compounds read low 0.957 | S. cerevisiae deletion strains, locus YLR102C, strain apc9, active compounds read low 0.949 | S. cerevisiae deletion strains, locus YLR113W, strain HOG1, active compounds read low 1.02 | S. cerevisiae deletion strains, locus YLR221C, strain rsa3, active compounds read low 1.02 | S. cerevisiae deletion strains, locus YLR258W, strain gsy2, active compounds read low 1.03 | S. cerevisiae deletion strains, locus YLR262C, strain YPT6 (second series), active compounds read low 1 | S. cerevisiae deletion strains, locus YLR262C, strain YPT6, active compounds read low 0.744 | S. cerevisiae deletion strains, locus YLR268W, strain sec22, active compounds read low 0.9 | S. cerevisiae deletion strains, locus YLR320W, strain mms22, active compounds read low 1.02 | S. cerevisiae deletion strains, locus YLR330W, strain CHS5, active compounds read low 0.975 | S. cerevisiae deletion strains, locus YLR342W, strain FKS1, active compounds read low 1.02 | S. cerevisiae deletion strains, locus YLR357W, strain rsc2, active compounds read low 0.99 | S. cerevisiae deletion strains, locus YLR370C, strain arc18, active compounds read low 1.03 | S. cerevisiae deletion strains, locus YLR371W, strain rom2, active compounds read low 0.972 | S. cerevisiae deletion strains, locus YLR384C, strain iki3, active compounds read low 1.03 | S. cerevisiae deletion strains, locus YML016C, strain PPZ1, active compounds read low 0.985 | S. cerevisiae deletion strains, locus YML120C, strain ndi1, active compounds read low 1.02 | S. cerevisiae deletion strains, locus YML124C, strain tub3, active compounds read low 0.95 | S. cerevisiae deletion strains, locus YMR058W, strain fet3, active compounds read low 1.02 | S. cerevisiae deletion strains, locus YMR078C, strain ctf18, active compounds read low 0.915 | S. cerevisiae deletion strains, locus YMR125W, strain sto1, active compounds read low 1.02 | S. cerevisiae deletion strains, locus YMR129W, active compounds read low 1.03 | S. cerevisiae deletion strains, locus YMR205C, strain PFK2, active compounds read low 1.04 | S. cerevisiae deletion strains, locus YMR223W, strain ubp8, active compounds read low 0.92 | S. cerevisiae deletion strains, locus YMR231W, strain pep5, active compounds read low 1.03 | S. cerevisiae deletion strains, locus YMR307W, strain GAS1, active compounds read low 0.927 | S. cerevisiae deletion strains, locus YNL067W, strain RPL9B, active compounds read low 0.989 | S. cerevisiae deletion strains, locus YNL071W, strain lat1, active compounds read low 1.01 | S. cerevisiae deletion strains, locus YNL153C, strain GIM3, active compounds read low 0.953 | S. cerevisiae deletion strains, locus YNL183C, strain NPR1, active compounds read low 0.946 | S. cerevisiae deletion strains, locus YNL209W, strain ssb2, active compounds read low 1.01 | S. cerevisiae deletion strains, locus YNL233W, strain BNI4, active compounds read low 0.953 | S. cerevisiae deletion strains, locus YNL248C, strain rpa49, active compounds read low 1.02 | S. cerevisiae deletion strains, locus YNL250W, strain rad50, active compounds read low 0.993 | S. cerevisiae deletion strains, locus YNL271C, strain bni1, active compounds read low 0.944 | S. cerevisiae deletion strains, locus YNL322C, strain KRE1 (second series), active compounds read low 1.04 | S. cerevisiae deletion strains, locus YNR049C, strain mso1, active compounds read low 1.02 | S. cerevisiae deletion strains, locus YNR052C, strain pop2, active compounds read low 0.963 | S. cerevisiae deletion strains, locus YOL012C, strain htz1 1.39 | S. cerevisiae deletion strains, locus YOR001W, strain rrp6, active compounds read low 1.02 | S. cerevisiae deletion strains, locus YOR061W, strain CKA2, active compounds read low 0.997 | S. cerevisiae deletion strains, locus YOR069W, strain VPS5, active compounds read low 0.982 | S. cerevisiae deletion strains, locus YOR070C, strain gyp1, active compounds read low 1.01 | S. cerevisiae deletion strains, locus YOR080W, strain dia2, active compounds read low 1.02 | S. cerevisiae deletion strains, locus YOR083W, strain WHI5, active compounds read low 1.03 | S. cerevisiae deletion strains, locus YOR106W, strain vam3, active compounds read low 1.03 | S. cerevisiae deletion strains, locus YOR136W, strain idh2, active compounds read low 0.953 | S. cerevisiae deletion strains, locus YOR144C, strain elg1, active compounds read low 0.951 | S. cerevisiae deletion strains, locus YOR231W, strain MKK1, active compounds read low 0.979 | S. cerevisiae deletion strains, locus YOR265W, strain rbl2, active compounds read low 1.03 | S. cerevisiae deletion strains, locus YOR270C, strain vph1, active compounds read low 1.01 | S. cerevisiae deletion strains, locus YOR290C, strain snf2, active compounds read low 1.04 | S. cerevisiae deletion strains, locus YOR316C, strain cot1, active compounds read low 0.962 | S. cerevisiae deletion strains, locus YPL051W, strain arl3, active compounds read low 1.03 | S. cerevisiae deletion strains, locus YPL078C, strain atp4, active compounds read low 1.04 | S. cerevisiae deletion strains, locus YPL106C, strain sse1, active compounds read low 1.03 | S. cerevisiae deletion strains, locus YPL240C, strain hsp82, active compounds read low 1.02 | S. cerevisiae deletion strains, locus YPL241C, strain CIN2, active compounds read low 0.982 | S. cerevisiae deletion strains, locus YPL256C, strain CLN2, active compounds read low 0.939 | S. cerevisiae deletion strains, locus YPR119W, strain clb2, active compounds read low 0.939 | S. cerevisiae deletion strains, locus YPR141C, strain kar3, active compounds read low 0.975 | S. cerevisiae strains, strain wild type, active compounds read low 1.01
